{"source": "PubChem BioAssay AID602373", "about": "(National Center for Advancing Translational Sciences (NCATS), 2012)", "note": "Inconclusive results are not listed. The source made the active and inactive calls. Calls come from the whole dose curve; as a rule, active = well fitted inhibition curve with a large enough effect; inconclusive = small, poorly fitted or top-dose-only effect; inactive = no such curve, though single readings can be large or run the other way.", "data": [{"assay": "qHTS Assay for Inhibitors of Bacillus subtilis Sfp phosphopantetheinyl transferase (PPTase): Hepg2 Assay", "conditions": "HepG2 cytotoxicity counter-screen; series mostly up to 46.1 µM; activity change, negative = inhibition: at the top concentration", "source_text": "The covalent attachment of a phosphopantetheinyl (4'-PP) arm to a variety of synthases and other proteins is a key posttranslational protein modification. The 4'-PP is installed on the proteins post-translationally from coenzyme A (CoA) on a conserved serine residue by action of phosphopantetheinyl transferase (PPTase) enzymes. Phosphopantetheinylation is essential for synthase activity, and removal of the PPTase gene precludes natural product synthesis in microorganisms, or in the case of fatty acid biosynthesis, renders the organism unviable. PPTase enzymes belong to a distinct structural superfamily. Within bacteria, these enzymes are grouped into two classes based upon primary structure, the AcpS-Type and Sfp-Type PPTases.\nSfp-type PPTases, corresponding to an activator of surfactin production in Bacillus subtilis, are responsible for modifying type I polyketide and nonribosomal peptide synthases of prokaryotes. Sfp-type PPTases are responsible for the activation of a variety of pathogen-associated virulence factors. Among these compounds are toxins such as mycolactone from Mycobacterium ulcerans, siderophores such as vibriobactin from Vibrio cholerae or mycobactin from Mycobacterium tuberculosis, as well as the mycolic acids which form the waxy cell wall of Mycobacteria. The biosyntheses of these natural products are considered attractive targets for drug design.\nIn search of small molecule Sfp-PPTase inhibitors, a fluorescence quenching assay was developed for detection of Bacillus subtilis Sfp-PPTase enzymatic activity in a miniaturized high-throughput format. The consensus ybbr acceptor peptide […] was N-terminally labeled with Black Hole Quencher-2 (BHQ-2) and used in combination with rhodamine-labeled coenzyme A as a co-substrate.\nPhosphopantetheinyl transfer is a process essential to cellular viability and maintenance in all forms of life. Cell-permeable and stable compounds acting as PPTase inhibitors are anticipated to be growth inhibitory agents. This assay sought to assess the toxicity of test compounds in the HepG2 hepatocarcinoma cells; a human cell line whose use additionally determines the toxicity of test article metabolites.\nNIH Chemical Genomics Center [NCGC]\nNIH Molecular Libraries Probe Centers Network [MLPCN]\nAssay Submitter (PI): Michale Burkart, University of California, San Diego\nTest compounds' toxicity was assessed by measuring cellular ATP content using a luciferase-coupled ATP quantitation assay (CellTiter-Glo; Promega, Madison, WI). In this assay, luminescent signal is proportional to amount of ATP, and thus to the number of metabolically competent cells. Briefly, Hepg2 cell suspension (5 uL, 4 x 10^5 cells/mL) was dispensed into 1,536-well tissue-culture treated white/solid bottom assay plates (Greiner Bio-One North America, Monroe, NC) using a Flying Reagent Dispenser (Aurora Discovery, Carlsbad, CA). Cells were incubated at 37 deg C for 6 hr to allow for cell attachment, followed by addition of compounds via pin tool (Kalypsys, San Diego, CA). After compound addition, plates were incubated for 48 hr at 37 deg C. At the end of the incubation period, CellTiter-Glo reagent (5 uL) was added, plates were incubated at room temperature in the dark for 30 min, and the luminescence intensity of each well was determined using a ViewLux plate reader (PerkinElmer, Shelton, CT). The positive control was 92 uM and 41 uM of tetra-N-Octylammonium bromide, and the negative control was DMSO.", "values": [{"compound": "COc1cccc(NC(=S)N2CCN(c3ccccc3C(F)(F)F)CC2)n1", "activity change, negative = inhibition": "-4.58% (inactive)"}, {"compound": "Cc1cc(C)nc(NC(=S)N2CCN(c3ncnc4sccc34)CC2)c1", "Potency": "15.8 µM (active)"}, {"compound": "Cc1cc(C)nc(NC(=S)N2CCN(c3ccc4cn(C)nc4c3)CC2)c1", "activity change, negative = inhibition": "11.5% (inactive)"}, {"compound": "Cc1cc(C)nc(NC(=S)N2CCN(c3cc(F)cc(F)c3)CC2)c1", "activity change, negative = inhibition": "3.56% (inactive)"}, {"compound": "CC(=O)N1CCN(C(=S)Nc2cc(C)ccn2)CC1", "activity change, negative = inhibition": "4.75% (inactive)"}, {"compound": "Cc1cc(C)nc(NC(=S)N2CCN(c3cnc4nccn4c3)CC2)c1", "activity change, negative = inhibition": "-7.6% (inactive)"}, {"compound": "Cc1cc(C)nc(NC(=S)N2CCN(c3ncccc3C#N)CC2)c1", "activity change, negative = inhibition": "-4.59% (inactive)"}, {"compound": "Cc1ccnc(NC(=S)NC2CCN(c3cccc(C(F)(F)F)c3)CC2)c1", "activity change, negative = inhibition": "-11.6% (inactive)"}, {"compound": "Cc1cc(C)nc(NC(=S)N2CCN(c3ccc(C(=O)O)cc3)CC2)c1", "activity change, negative = inhibition": "-3.29% (inactive)"}, {"compound": "CN(C)c1ccc2nc(NC(=S)N3CCN(c4cccc(C(F)(F)F)c4)CC3)sc2c1", "Potency": "8.88 µM (active)"}, {"compound": "CC(Cc1ccccc1)C(=O)Nc1ccc(Cl)cc1C(=O)O", "note": "(configuration not stated)", "activity change, negative = inhibition": "-0.724% (inactive)"}, {"compound": "CCN1CCN(C(=S)c2ccc(O)cc2)CC1", "activity change, negative = inhibition": "6.5% (inactive)"}, {"compound": "COc1ccc(N2CCN(C(=S)Nc3cc(C)ccn3)CC2)cc1", "activity change, negative = inhibition": "-8.81% (inactive)"}, {"compound": "Cc1cc(C)nc(NC(=S)N2CCN(c3noc4ccccc34)CC2)c1", "activity change, negative = inhibition": "-8.93% (inactive)"}, {"compound": "Cc1cc(C)nc(NC(=S)N2CCN(c3cccc(S(C)(=O)=O)c3)CC2)c1", "activity change, negative = inhibition": "-7.99% (inactive)"}, {"compound": "Cc1cc(C)nc(NC(=S)N2CCN(c3ccc4nncn4c3)CC2)c1", "activity change, negative = inhibition": "1.53% (inactive)"}, {"compound": "CC(=O)c1ccc(N2CCN(C(=S)Nc3cc(C)ccn3)CC2)cc1", "activity change, negative = inhibition": "-7.72% (inactive)"}, {"compound": "Cc1cc(C)nc(NC(=S)N2CCN(c3ccccn3)CC2)c1", "Potency": "inactive"}, {"compound": "Cc1cc(C)nc(NC(=S)N2CCN(c3ccc(Cl)cc3C(F)(F)F)CC2)c1", "activity change, negative = inhibition": "-3.78% (inactive)"}, {"compound": "COc1cccc(NC(=S)N2CCN(c3cccc(Cl)c3Cl)CC2)n1", "activity change, negative = inhibition": "-0.194% (inactive)"}, {"compound": "Cc1cc(C)nc(NC(=S)N2CCN(c3nncs3)CC2)c1", "activity change, negative = inhibition": "-6.67% (inactive)"}, {"compound": "Cc1cc(C)nc(NC(=S)N2CCN(S(=O)(=O)c3cccc(C(F)(F)F)c3)CC2)c1", "activity change, negative = inhibition": "-12.4% (inactive)"}, {"compound": "COc1cc(NC(=S)N2CCN(c3cccc(C(F)(F)F)c3)CC2)nc2ccccc12", "activity change, negative = inhibition": "-1.11% (inactive)"}, {"compound": "Cc1ccnc(NC(=S)N2CCN(c3ccc(Br)cc3)CC2)c1", "activity change, negative = inhibition": "-4.53% (inactive)"}, {"compound": "FC(F)(F)c1cccc(N2CCN(C(=S)Nc3cnccn3)CC2)c1", "activity change, negative = inhibition": "-0.551% (inactive)"}, {"compound": "Cc1cc(C)nc(NC(=S)N2CCN(c3nsc4ccccc34)CC2)c1", "activity change, negative = inhibition": "-7.35% (inactive)"}, {"compound": "Cc1cc(C)nc(NC(=S)N2CCN(c3ccc(NS(C)(=O)=O)nn3)CC2)c1", "activity change, negative = inhibition": "0.438% (inactive)"}, {"compound": "Cc1cc(C)nc(NC(=S)N2CCN(c3ncccc3Cl)CC2)c1", "activity change, negative = inhibition": "2.69% (inactive)"}, {"compound": "COc1cccc(NC(=S)N2CCN(c3ccc(Cl)cc3Cl)CC2)n1", "activity change, negative = inhibition": "-2.52% (inactive)"}, {"compound": "Cc1ccnc(N(C)C(=S)N2CCN(c3cccc(C(F)(F)F)c3)CC2)c1", "activity change, negative = inhibition": "-10.8% (inactive)"}, {"compound": "Cc1cc(C)nc(NC(=S)N2CCN(c3ccc(Cl)nn3)CC2)c1", "activity change, negative = inhibition": "-6.42% (inactive)"}, {"compound": "Cc1ccnc(N=C(N)N2CCN(c3cccc(C(F)(F)F)c3)CC2)c1", "Potency": "28.1 µM (active)"}, {"compound": "COc1ccnc(NC(=S)N2CCN(c3ccc(Cl)cc3Cl)CC2)c1", "activity change, negative = inhibition": "-6.72% (inactive)"}, {"compound": "Cc1cc(C)nc(NC(=S)N2CCN(c3ccncc3)CC2)c1", "activity change, negative = inhibition": "7.96% (inactive)"}, {"compound": "COc1cccc(NC(=S)N2CCN(c3cccc(C(F)(F)F)n3)CC2)n1", "activity change, negative = inhibition": "-11.6% (inactive)"}, {"compound": "FC(F)(F)c1cnc(N2CCN(C(=S)Nc3cc(Cl)ccn3)CC2)c(Cl)c1", "activity change, negative = inhibition": "-6.14% (inactive)"}, {"compound": "S=C(Nc1cc(Cl)ccn1)N1CCN(c2cc(Cl)cc(Cl)c2)CC1", "Potency": "9.96 µM (active)"}]}]}
